The text below walks through data of PubChem BioAssay (NCI).

About 83,000 compounds went through this panel and 20% of them were active in at least one assay; those are over-represented in the sample as a whole.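 Assay: single dose, 48 h. Readout: percent growth (0 = no net growth; negative = cell death). Active: <10.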 Calls of active or inactive are those of the source.

This assay has as its system SN12C renal. The experiment in a line: NCI-60 one-dose screen, 48 h (100 = growth as untreated, 0 = no growth, -100 = all killed). The conditions noted are these: 10 µM unless noted. As to the method:
Growth inhibition of the SN12C human tumor cell line is measured as a screen for anti-cancer activity. Cells are grown in 96 well plates and exposed to the test compound for 48 hours. Compounds are tested at a single concentration, which is 10^-5 M for most compounds. The reported endpoint is percent growth (GI% or GIPRCNT), where numbers from 0 - 100% represent growth inhibition, and numbers from -100% - 0 represent cell death. For example, a value of 40 represents 60% growth inhibition. A value of 0 means no net growth occurred over the course of the experiment. A value of -40 indicates 40% of cells at the beginning of the experiment died by the end of the experiment. A value of -100 means all cells are dead at the end of the experiment.
NCI-60 Human Tumor Cell Lines Screen was performed using the standard one-dose NCI protocol, which is described in more detail at https://dtp.cancer.gov/discovery_development/nci-60/default.htm.
Compounds with GIPRCNT values below 10 were considered active. Activity score was based on GIPRCNT using the following formula: […]
Score is 0 for GIPRCNT values of 100 or above, 50 for GIPRCNT values of 0, and 100 for GIPRCNT values of -100.
Turning to `O=C1c2cccnc2C(=O)c2c1c(C(=O)OCCc1ccccn1)c1ccccn21`, the growth was -33.4% (active). The result for `COc1cccc(CNc2c3ccccc3nc3ccccc23)c1OC` reads 30.9% (inactive); that for `Cc1cc2oc(/C=C/c3ccccc3)cc(=O)c2c(C)c1Cl`, 99.1% (inactive). As to `COc1ccc(CN2C(=O)OC(C)(COC(C)=O)C2=O)cc1` (stereo not given), the growth is 99.8% (inactive).

Consider `CCN1C(=O)N(c2ccccc2)C2NC(=S)N(/N=C/C=C/c3ccccc3OC)C21` (stereo not given), for which the growth was 17.9% (inactive). In the case of `Fc1cccc(CNc2c3ccccc3nc3ccccc23)c1`, the growth is 32.8% (inactive). As to `CCOC(=O)C1=C(c2ccccc2)N=C2N(c3ccccc3)N=C(C(C)=O)N2C1c1ccc(F)cc1` (stereo not given), the growth was 94.3% (inactive).

`C=C(C)[C@@H]1CC[C@]2(C(=O)N3CCNCC3)CC[C@]3(C)[C@H](CC[C@@H]4[C@@](C)(CCC(=O)N5CCNCC5)[C@H](C(=C)C)CC[C@]43C)[C@@H]12`: the growth was 91.4% (inactive).

On to `O=C(Oc1ccc2c(c1)sc1nc(-c3ccccc3)[nH]c(=O)c12)C(F)(F)F`, for which the growth was 32% (inactive). Turning to `COc1ccc(Oc2ccc(/C=C/C(=O)c3cc4ccccc4oc3=O)cc2)cc1`, the growth was 86.1% (inactive).

As to `Cc1cn(C)cn1`, the growth is 105% (inactive). Take `C=C1SC(=Nc2ccccc2Cl)N(C(=O)c2sc3ccccc3c2Cl)C1(C)C`: the growth is 78.9% (inactive). Take `CC(C)c1ccc2c(c1)CC[C@H]1[C@](C)(C(=O)OCC#CCN3CCCC3)CCC[C@]21C`: the growth is 71.5% (inactive).

As to `ClC(Cl)c1nc(-c2ccccc2)n2nc(-c3ccccc3)cc2n1`, the growth was 58.7% (inactive). In the case of `COc1cc(/C=C/c2cn[nH]c2-c2ccc(C)cc2)cc(OC)c1OC`, the growth is 51.2% (inactive). As for `CS(=O)(=O)Nc1cc(-c2ccc3ncnc(Nc4ccc(F)c(Cl)c4)c3c2)ccc1Cl`, the growth was 52.7% (inactive). In the case of `COCCn1cc(-c2nc(-c3cc4cccnc4n3C)cs2)c2ccccc21`, the growth was 59.1% (inactive). The result for `COCCn1cc(-c2csc(-c3c[nH]c4ccc(F)cc34)n2)c2cccnc21` reads 66.7% (inactive).

As to `CCN(CC)CCOc1ccc(C(=O)/C=C\c2ccc(Cl)cc2Cl)cc1`, the growth is 43.4% (inactive). Take `COc1ccc(C(c2cc(OC)c(OC)c(OC)c2)N2CCCCC2)cc1` (stereo not given): the growth was 54.3% (inactive).

With `Oc1ccc(-c2nc3ccc4[nH]ncc4c3c3c2CCCC3)c(F)c1`, the growth was 44.8% (inactive). As for `O=C1O[C@@H](c2ccccc2Cl)[C@@H]2c3cc4c(cc3CCN12)OCO4`, the growth is 103% (inactive).

As for `Oc1nc(NCc2ccccc2)sc1/C=C1\C=Nc2ncccc21`, the growth was 72.8% (inactive). As to `C=CC(CC(c1ccccc1)(c1ccccc1)c1ccccc1)N(CC)CC` (stereo not given), the growth is 71.4% (inactive). The result for `O=C(NCCN1CCOCC1)OCc1ccc2c(Cl)cc(Cl)c(O)c2n1` reads 64.4% (inactive); that for `CCCCNC(=O)c1ccc2c(c1)nc(-c1ccccc1)n2C1CCCCC1`, 102% (inactive).

On to `COC12C=C/C(=C(/C(=O)OCc3cncnc3)C(=O)CCCCCCCCC3(OC)C=C/C(=C(/C(=O)OCc4cncnc4)C(=O)CCCCCCCC1)O3)O2`, for which the growth was -34.7% (active). Take `O=C(C[C@]1(O)C(=O)Nc2ccc(Br)cc21)c1ccco1`: the growth was 90% (inactive). As to `CCCC(=O)NC(c1ccc2c(c1)OCO2)c1cc(Cl)c2cccnc2c1O` (stereo not given), the growth is 38.1% (inactive). Under `Cc1cc(N2CCN(CC(=O)Nc3ccc4c(ccn4Cc4ccccc4)c3)CC2)nc(N2CCOCC2)n1` stands 87% (inactive); under `CC(C)n1c2ccc(Br)cc2c2c3c(c4c5ccccc5ccc4c21)C(=O)NC3=O`, 85.9% (inactive). Turning to `C=C1C(=O)O[C@H]2[C@H]1CC/C(COC(=O)NCc1ccc(Cn3c(=O)sn(-c4ccccc4)c3=O)cc1)=C\CC[C@@]1(C)O[C@@H]21`, the growth is 33.9% (inactive).

In the case of `Brc1ccc(Nc2nc(Nc3cnc4ccccc4c3)c3[nH]cnc3n2)cc1`, the growth is 88.3% (inactive). The result for `CNCC[C@H](Oc1cccc2ccccc12)c1cccs1` reads 79.1% (inactive).

In the case of `CCOC(=O)NCCCC(=O)NCCc1ccccc1`, the growth is 106% (inactive). For the molecule `O=C(Nc1ncc(Cc2ccccc2)s1)c1sc2ccccc2c1Cl`, the growth is 39.5% (inactive). On to `Nc1cc(-c2ccc(Cl)cc2)nn1-c1nnc(/C=C/c2ccco2)c(=O)[nH]1`, for which the growth is 68.2% (inactive). The result for `N#CSc1c[nH]c2ccc(/C=C/C(=O)/C=C(O)/C=C/c3ccc4[nH]cc(SC#N)c4c3)cc12` reads 18.4% (inactive); that for `O=C(/C=C/c1ccccc1Cl)c1cccc(OCCCCOc2cccc(C(=O)/C=C/c3ccccc3Cl)c2)c1`, 95.8% (inactive). `COc1c2c(cc3c1C(=O)N[C@@H]1[C@@H](O)[C@@H](O)[C@H](O)C[C@@H]31)OCCO2`: the growth is 103% (inactive).
